PAX8 reporter: PAX8 transcriptional activity inhibition. actives 1.2% (n = 360,000). RMG-I TPO-luciferase reporter, SteadyGlo, 24 h. AID 652154. inhibition, % at 12.6 µM;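 active means mean replicate inhibition at least 60% with every replicate also reaching 60%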;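 further: luciferase light reporting Pax8 driven TPO promoter activity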
LGR2 inh: Drosophila LGR2 receptor signaling inhibition. HEK293 LGR2, CRE-luciferase, bursicon-stimulated, 4 h. inhibition, % at 9.99 µM. actives 0.35% (n = 380,000);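 active means drop in luminescence signal, shown as inhibition above about 50% in the replicate tests, limit read from the data, passing the limit was not always enough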;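 further: agonist challenge used bursicon conditioned medium at about half maximal strength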
SIRT5 inh: inhibitors of human sirtuin-5 desuccinylase; Purified SirT5, succinyl-peptide AMC, trypsin-coupled fluorescence; inhibition, % at 15 µM; actives 1.1% (n = 330,000); AID 652115; in the data active means inhibition above about 15%
Target sequence (Q9NXA8 whole entry, looked up): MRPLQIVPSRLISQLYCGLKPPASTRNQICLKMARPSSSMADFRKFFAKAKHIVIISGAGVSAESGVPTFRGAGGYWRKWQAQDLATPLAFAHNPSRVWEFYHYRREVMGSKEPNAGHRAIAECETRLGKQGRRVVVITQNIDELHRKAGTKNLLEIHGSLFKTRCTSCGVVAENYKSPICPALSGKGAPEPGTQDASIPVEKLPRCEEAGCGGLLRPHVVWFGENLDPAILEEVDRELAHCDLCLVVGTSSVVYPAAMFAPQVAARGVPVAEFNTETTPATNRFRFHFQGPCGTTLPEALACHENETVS
EWS-Fli block: EWS/Fli transcriptional activity inhibition | A673 NR0B1-luciferase reporter, viability-normalised | inhibition, % at 12.6 µM | AID 651661 | actives 0.67% (n = 350,000);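 active means mean inhibition of at least 50% after viability correction, with every replicate also passing that limit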;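 further: firefly luciferase signal divided by Alamar Blue viability fluorescence both relative to DMSO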
Ecoli rRNA inh: inhibits bacterial ribosomal RNA function over humanized ribosomes | E. coli WT GFP vs humanized-ribosome RFP mutants, fluorescence, 24 h; active compounds read low; DMSO median 0, no signal -100 | GFP signal change (wild-type ribosome), % (no concentration beside the values) | actives 1.6% (n = 350,000) | AID 720706;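 active means significant combined selectivity score with lowered wild-type GFP, culture density cut under 30%, mutant RFP and density less affected; inactive means any of these conditions unmet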
PGC1a acetyl inh: lowers PGC1a acetylation signal in U2OS cells. AlphaScreen anti-acetyl-lysine; with virally co-expressed GCN5 acetyltransferase. inhibition, % at 15.6 µM. actives 0.17% (n = 350,000). AID 651687;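 active means every replicate shows inhibition of at least 40%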
A number is an active result; i = inactive; ? = inconclusive; nt = no result given. In the library only some 3.4% were active in any assay of this set; here they are far more common.

SMILES	PAX8 reporter	LGR2 inh	SIRT5 inh	EWS-Fli block	Ecoli rRNA inh	PGC1a acetyl inh
C/C(CC(=O)Nc1cc(Cl)ccc1C)=N\NC(=O)C(=O)N1CCCC1	i	i	28	nt	i	i
N#C[C@@H]1[C@H](c2ccc(-c3ccccc3F)cc2)[C@@H](CO)N1C(=O)Cc1ccccc1	103	i	i	i	i	i
Cc1ccc(S(=O)(=O)Nc2c(C)cc([N+](=O)[O-])cc2C)cc1	i	i	i	i	-22.2	nt
O=C1CCCC(O)=C1N=Nc1ccc(C(=O)O)cc1	i	i	33.2	i	i	i
Cc1cc(C)cc(NC(=S)Nc2ccccn2)c1	i	i	i	i	i	nt
O=C(/C=C/Nc1ccccc1F)c1ccc(Br)cc1	i	i	nt	nt	nt	nt
CSc1cccc(N2CC(C(=O)NCCN3C(=O)S/C(=C\c4cccnc4)C3=O)CC2=O)c1 (stereo not given)	i	i	i	i	i	75
Cc1ccccc1-c1ccc([C@@H]2[C@H](CO)N3CCCCN(C(=O)Nc4ccc(F)cc4)C[C@@H]23)cc1	i	i	17	i	i	i
O=C(C[C@H]1C=C[C@@H](NC(=O)c2ccccc2)[C@@H](CO)O1)NCCc1ccncc1	i	i	i	i	i	i
Cn1cccc1-c1cc(C(=O)N/N=C/c2ccccc2Cl)[nH]n1	i	i	i	nt	-22.4	i
COc1ccc(Cn2nnnc2CN(Cc2cc3ccc(C)cc3[nH]c2=O)C2CCCC2)cc1	nt	i	nt	nt	nt	42
Cc1cccc(CSCC(=O)N2CCN(S(=O)(=O)c3ccccc3C#N)CC2)c1	i	i	nt	i	-16	i
CN(C)C(=O)c1ccc(-c2ccc([C@H]3[C@@H](CO)N4CCCCN(CCC(F)(F)F)C[C@@H]34)cc2)cc1	i	i	i	i	i	i
COc1ccc(S(=O)(=O)Nc2ccc3c(c2)C(=O)N([C@H](C)CO)C[C@@H](C)[C@@H](CN(C)S(=O)(=O)c2cccs2)OCCCC[C@H](C)O3)cc1	i	i	i	i	i	i
COCC#Cc1ccc2c(c1)O[C@H](CN(C)CC1CCOCC1)[C@@H](C)CN([C@H](C)CO)S2(=O)=O	nt	i	i	i	i	i
COc1cccc(S(=O)(=O)N2CCCCN3[C@@H](CO)[C@@H](c4ccc(C#CCC(C)C)cc4)[C@@H]3C2)c1	86	i	i	i	i	i
CN(C)CCCN(C(=O)COc1ccccc1)c1nc2ccc(F)cc2s1	i	i	i	i	i	nt
O=C(c1ccoc1)N1CCN(c2cc(-c3ccccc3)nc3cc(-c4ccccc4)nn23)CC1	i	i	i	i	i	i
COc1ccc2c3c([nH]c2c1)[C@H](CO)N(C)CC31CN(C(=O)c2ccccc2F)C1	nt	nt	nt	nt	i	nt
C[C@H]1CN([C@@H](C)CO)C(=O)CCCn2nncc2CO[C@@H]1CN(C)C(=O)Nc1ccccc1	i	i	28	i	i	?
O=C(C[C@@H]1C[C@@H]2c3cc(NS(=O)(=O)c4ccc(F)cc4)ccc3O[C@@H]2[C@H](CO)O1)NCc1ccc(-c2ccccc2)cc1	67.5	i	i	i	i	i
COc1ccc([Si](C)(C)[C@@H]2[C@@H](CCO)O[C@]3(C(=O)N(C)c4ccccc43)[C@H]2C)cc1	80.6	nt	i	i	nt	i
O=C(Nc1ccc(F)cc1)N1CCCCN2[C@H](C1)[C@H](c1ccc(C3=CCCCC3)cc1)[C@@H]2CO	i	i	i	i	i	i
O=[N+]([O-])c1ccc2c(c1)nc1n2CCCCC1	i	i	17	i	i	i
CC(C)c1ccc(NC(=S)NCc2ccc3c(c2)OCO3)cc1	i	i	i	i	i	i
SMILES	PAX8 reporter	LGR2 inh	SIRT5 inh	EWS-Fli block	Ecoli rRNA inh	PGC1a acetyl inh
COC(OC)c1ccc(C#N)c(SCc2ccc(C)cc2)n1	i	i	i	i	-29.4	nt
COc1ccc(N(Cc2cc(=O)[nH]c3ccccc23)C(=O)CCl)cc1	i	i	i	66	i	i
CCN(CC)CCSc1nc(O)c(-c2ccccc2)c(=O)n1-c1ccccc1	i	i	16.3	i	i	nt
O=C(C[C@H]1CC[C@@H](NC(=O)C2CC2)[C@H](CO)O1)NC1CCC1	i	i	i	i	i	i
CNC[C@@H]1OCCCC[C@H](C)Oc2ccc(NS(=O)(=O)c3ccc(OC)cc3)cc2C(=O)N([C@H](C)CO)C[C@H]1C	i	i	nt	i	i	i
C[C@H]1CCCCO[C@H](CN(C)C(=O)Nc2ccc(F)cc2)[C@@H](C)CN([C@@H](C)CO)C(=O)c2cc(NS(=O)(=O)c3ccc(F)cc3)ccc2O1	67	i	nt	i	i	i
COc1ccccc1C#Cc1ccc2c(c1)[C@H]1[C@H](CCN1C(=O)c1ccncc1)[C@H](CO)N2	i	nt	nt	i	nt	i
O=C(c1ccsc1)N1CCCC(Nc2cccc(F)c2)C1 (stereo not given)	i	i	i	i	i	nt
Cc1c(NC(=O)c2ccc([N+](=O)[O-])o2)cccc1-c1nc2ncccc2o1	?	i	i	i	-23.6	i
Cc1coc2c(C)c3oc(=O)c(CCC(=O)N[C@@H](C)C(=O)N[C@@H](Cc4ccccc4)C(=O)O)c(C)c3cc12	nt	i	26	i	nt	i
COc1ccc(CN(C)C[C@@H]2Oc3ccc(NC(=O)NC4CCCCC4)cc3CC(=O)N([C@@H](C)CO)C[C@H]2C)cc1	i	i	i	nt	i	i
Cc1cc(C(=O)N2CCC(Cc3ccccc3)CC2)ccc1[N+](=O)[O-]	nt	i	i	i	-31.0	i
CC(C)(C)NC(=O)C(c1ccccn1)N(C(=O)c1csnn1)C1CCCC1 (stereo not given)	i	i	27	i	i	i
O=C(C[C@H]1C=C[C@H](NC(=O)CCN2CCCCC2)[C@@H](CO)O1)Nc1ccccc1	i	i	i	i	i	i
COc1ccc2c3c([nH]c2c1)[C@@H](CO)N(Cc1ccncc1)CC31CN(C(=O)Cc2ccncc2)C1	nt	i	nt	i	i	i

Screening data (PubChem)
